The text below walks through data of PubChem BioAssay (Tox21).

“And” between values parts separate entries of the source, which are not always exact repeats. Equal values may be shown once. Some structures have more than one record in an assay (separate samples or runs), and their calls can disagree. The source made the active and inactive calls. Unless noted, calls come from the whole dose curve; as a rule, active = well fitted curve in the direction sought with a large enough effect in the repeat runs; inconclusive = weak or mixed curves; inactive = no such curve, though single readings can be large; an effect the other way counts as inactive or inconclusive. Residues, ends and D or L forms follow the SMILES beside them.

Assay [1] is described as follows: qHTS assay to identify small molecule antagonists of the thyroid receptor (TR) signaling pathway - cell viability counter screen (AID 743064). Note: nearly all actives have a fitted effect of over 50% in size. Note: potency is the fitted concentration of half-maximal effect. Put shortly: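 Plate GH3.TRE-Luc cells; incubate 4 h at 37 °C; add compound, then T3 to 1 nM final; incubate 23.5 h; add CellTiter-Fluor; incubate 30 min at 37 °C, 5% CO2; read fluorescence.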
In general terms: qHTS replaces the single test concentration by a dilution series.

Assay [2] can be described thus: qHTS assay to identify small molecule antagonists of the thyroid receptor (TR) signaling pathway (AID 743065). Note: nearly all actives have a fitted effect of over 55% in size. Note: potency is the fitted concentration of half-maximal effect. A digest of the protocol: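 GH3.TRE-Luc rat pituitary cells (two TREs driving luciferase) were dosed with compound, then stimulated with 1 nM T3 (final) for 23.5 h at 37 C. ONE-Glo luminescence was the read-out, with CellTiter-Fluor fluorescence as the cytotoxicity counter-screen.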

In assay [3] the test system is thyroid hormone receptor (rat, GH3 cells). Put plainly: qHTS assay to identify small molecule agonists of the thyroid receptor (TR) signaling pathway (AID 743066; calls by dose curve).
The target in assay [4] is Estrogen receptor (Homo sapiens) (UniProt P03372). Put plainly: qHTS assay to identify small molecule antagonists of the estrogen receptor alpha (ER-alpha) signaling pathway (AID 743069; active = well fitted curve in the direction sought with a large enough effect in the signal ratio in the repeat runs, not every such curve was filed as active; inconclusive = weak or mixed curves, or effect the other way; inactive = no such curve, though single readings can be large or run the other way; the % refers to the signal ratio; note: potency is the fitted concentration of half-maximal effect). Put shortly: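 HEK293 ER-alpha-UAS-bla GripTite cells, held overnight in 2% charcoal-stripped FBS, 5,000 cells/well, preincubated 4 h, then compound plus 17beta-estradiol for 18 h at 37C. Beta-lactamase read by LiveBLAzer B/G FRET substrate, 2 h at room temperature.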
Estrogen receptor (Homo sapiens), sequence (P03372 whole entry, looked up): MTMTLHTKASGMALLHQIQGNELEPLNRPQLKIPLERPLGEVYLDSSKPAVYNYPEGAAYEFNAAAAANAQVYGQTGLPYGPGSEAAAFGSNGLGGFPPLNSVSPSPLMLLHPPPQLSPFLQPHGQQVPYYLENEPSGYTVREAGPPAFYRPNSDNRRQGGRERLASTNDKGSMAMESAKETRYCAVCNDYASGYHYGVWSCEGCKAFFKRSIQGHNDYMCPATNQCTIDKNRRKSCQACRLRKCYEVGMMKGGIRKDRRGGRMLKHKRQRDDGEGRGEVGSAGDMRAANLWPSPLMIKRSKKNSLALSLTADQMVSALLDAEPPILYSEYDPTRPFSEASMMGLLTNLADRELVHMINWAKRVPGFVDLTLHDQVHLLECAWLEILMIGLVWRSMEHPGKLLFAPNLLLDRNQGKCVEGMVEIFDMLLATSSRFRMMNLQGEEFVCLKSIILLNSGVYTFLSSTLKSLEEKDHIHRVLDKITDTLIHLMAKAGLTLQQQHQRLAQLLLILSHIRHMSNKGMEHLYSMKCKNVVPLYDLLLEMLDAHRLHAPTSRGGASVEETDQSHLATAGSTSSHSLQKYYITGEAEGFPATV

The nature of assay [5]: qHTS assay to identify small molecule antagonists of the estrogen receptor alpha (ER-alpha) signaling pathway - cell viability counter screen (AID 743074; calls by dose curve;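 note: HEK293 cells carrying ER-alpha-UAS-bla reporter stimulated with 17beta-estradiol; nearly all actives have a fitted effect of over 45% in size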).
Assay [6] deals with Estrogen receptor (Homo sapiens) (UniProt P03372). The assay is described as follows: qHTS assay to identify small molecule agonists of the estrogen receptor alpha (ER-alpha) signaling pathway (AID 743075; calls by dose curve; note: potency is the fitted concentration of half-maximal effect).
For assay [7] the target is unchanged. Put plainly: qHTS assay to identify small molecule agonists of the estrogen receptor alpha (ER-alpha) signaling pathway using the BG1 cell line (AID 743079). Note: nearly all actives have a fitted effect of over 20% in size. Note: potency is the fitted concentration of half-maximal effect.
Assay [8] is described as follows: qHTS assay to identify small molecule antagonists of the estrogen receptor alpha (ER-alpha) signaling pathway using the BG1 cell line - cell viability counter screen (AID 743081).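 Note: compound given together with 17beta-estradiol as the ER stimulus; nearly all actives have a fitted effect of over 45% in size.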 Note: potency is the fitted concentration of half-maximal effect.
The target of the next assay is Aromatase (Homo sapiens) (UniProt P11511). The assay is described as follows: qHTS assay to identify aromatase inhibitors (AID 743083). Note: nearly all actives have a fitted effect of over 55% in size. Note: potency is the fitted concentration of half-maximal effect.
Aromatase (Homo sapiens), sequence (P11511 whole entry, looked up): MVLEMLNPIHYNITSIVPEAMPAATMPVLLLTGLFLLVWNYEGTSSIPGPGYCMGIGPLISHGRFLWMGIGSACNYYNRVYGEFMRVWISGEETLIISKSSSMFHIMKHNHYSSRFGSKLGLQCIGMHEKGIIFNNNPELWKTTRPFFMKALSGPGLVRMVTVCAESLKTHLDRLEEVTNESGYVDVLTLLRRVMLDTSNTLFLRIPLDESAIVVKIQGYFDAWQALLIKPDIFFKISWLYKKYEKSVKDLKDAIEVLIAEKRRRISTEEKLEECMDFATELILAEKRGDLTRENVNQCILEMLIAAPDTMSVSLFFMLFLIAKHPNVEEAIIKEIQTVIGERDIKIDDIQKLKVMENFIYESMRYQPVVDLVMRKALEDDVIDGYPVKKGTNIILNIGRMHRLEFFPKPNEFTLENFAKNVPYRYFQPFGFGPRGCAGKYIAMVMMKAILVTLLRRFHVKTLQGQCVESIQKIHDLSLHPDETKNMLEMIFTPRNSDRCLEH
Assay [9] in a line: qHTS assay to identify small molecule antagonists of the estrogen receptor alpha (ER-alpha) signaling pathway using the BG1 cell line (AID 743080; calls by dose curve;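 note: BG1 cells stimulated with 17beta-estradiol alongside compound; series mostly up to about 70 µM; nearly all actives have a fitted effect of over 25% in size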). A digest of the protocol:
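BG1-Luc-4E2 cells (endogenous full-length ER-alpha, 4xERE luciferase) hormone-starved 5 days in charcoal-stripped FBS, plated 4,000/well for 24 h, then compound plus 17beta-estradiol for 21.5 h at 37 C; ONE-Glo luminescence read.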

With `O=c1ccc2ccccc2o1`, the Potency result in [1], in assay [2], in assay [3], in [4], in assay [5] and in [6] was “inactive” throughout. The Potency entry (in assay [8]; in the assay with Aromatase (Homo sapiens)) was “inactive” throughout. In addition, in assay [7], the Potency was 18.8 µM (active) and inactive.
Turning to `Cn1cc[nH]c1=S`, the Potency entry in assay [1], in assay [2], in assay [3], in assay [4], in [5] and in [6] was “inactive” throughout. In addition, the Potency result (in [7]; in assay [8]; with Aromatase (Homo sapiens)) was “inactive” throughout.
Turning to `CC(=O)Nc1nnc(S(N)(=O)=O)s1`, the Potency entry in [1], in assay [2], in [3], in assay [4], in assay [5] and in [6] was “inactive” in each case. Further, the Potency result (in assay [7]; in assay [8]; with Aromatase (Homo sapiens)) was “inactive” each time.
As to `Cc1cc(=O)[nH]c(=S)[nH]1`, the Potency result in assay [1], in assay [2], in assay [3], in [4], in assay [5] and in assay [6] was “inactive” each time. In addition, the Potency result (in [7]; in assay [8]; with Aromatase (Homo sapiens)) was “inactive” in each case.
For the compound `O=C(O)c1[nH]n(-c2ccc(S(=O)(=O)O)cc2)c(=O)c1N=Nc1ccc(S(=O)(=O)O)cc1`, the Potency in assay [1] was 54.6 µM (active) and 50.9 µM (active); in assay [8] it was “inactive and 54.6 µM (active) and 64.1 µM (active)”. The Potency result in [2], in assay [3], in [4], in assay [5], in assay [6] and in assay [7] was “inactive” throughout. In addition, the Potency entry with Aromatase (Homo sapiens) is “inactive”.
On to `CC(C)(Oc1ccc(C2CC2(Cl)Cl)cc1)C(=O)O` (stereo not drawn), for which the Potency result in [1], in [2], in assay [3], in assay [4], in assay [5] and in assay [6] was “inactive” throughout. Further, the Potency result (in assay [7]; in assay [8]; with Aromatase (Homo sapiens)) was “inactive” throughout.
Turning to `O=c1cc[nH]c(=S)[nH]1`, the Potency entry in assay [1], in assay [2], in assay [3], in assay [4], in assay [5] and in assay [6] was “inactive” throughout. Also, the Potency entry (in assay [7]; in assay [8]; with Aromatase (Homo sapiens)) was “inactive” throughout.
`COC(=O)[C@H](Cc1ccccc1)NC(=O)[C@@H](N)CC(=O)O` (H-Asp-Phe-OMe): the Potency entry in assay [1], in [2], in [3], in assay [4], in assay [5] and in assay [6] was “inactive” throughout. In addition, the Potency result (in assay [7]; in assay [8]; with Aromatase (Homo sapiens)) was “inactive” throughout.
`NC(=O)c1ccccc1O`: the Potency entry in assay [1], in assay [2], in [3], in assay [4], in [5] and in assay [6] was “inactive” in each case. The Potency entry (in assay [7]; in assay [8]; with Aromatase (Homo sapiens)) was “inactive” in each case.
Take `CCCC(CCC)C(=O)O`: the Potency result in [1], in assay [2], in [3], in [4], in [5] and in assay [6] was “inactive” in each case. The Potency entry (in [7]; in assay [8]; with Aromatase (Homo sapiens)) was “inactive” throughout.
In the case of `O=C(O)CS`, the Potency result in assay [1] is “inactive and 61.6 µM (active)”. In addition, the Potency result in assay [2], in [3], in assay [4], in [5], in [6] and in assay [7] was “inactive” each time. Further, the Potency entry (in assay [8]; with Aromatase (Homo sapiens)) was “inactive” throughout.
On to `NNC(=O)c1ccncc1`, for which the Potency result in assay [1], in [2], in assay [3], in assay [4], in [5] and in [6] was “inactive” in each case. In addition, the Potency entry (in assay [7]; in [8]; in the assay with Aromatase (Homo sapiens)) was “inactive” in each case.
Turning to `CCCC(O)C(CC)CO` (stereo not drawn), the Potency result in assay [1], in [2], in [3], in assay [4], in [5] and in [6] was “inactive” each time. The Potency entry (in assay [7]; in [8]; with Aromatase (Homo sapiens)) was “inactive” in each case.
For `Cc1ccc(S(=O)(=O)NC(=O)NN2CCCCCC2)cc1`, the Potency result in [1], in [2], in assay [3], in assay [4], in [5] and in assay [6] was “inactive” in each case. The Potency entry (in [8]; in the assay with Aromatase (Homo sapiens)) was “inactive” throughout. In addition, the Potency entry in assay [7] is “inactive and 30.6 µM (active)”.
As for `O=C(O)CCCCC(=O)O`, the Potency result in [1], in [2], in assay [3], in [4], in assay [5] and in [6] was “inactive” throughout. Also, the Potency entry (in assay [7]; in assay [8]; with Aromatase (Homo sapiens)) was “inactive” in each case.
As for `COc1ccc2[nH]cc(CCNC(C)=O)c2c1`, the Potency result in assay [1], in assay [2], in [3], in assay [4], in assay [5] and in assay [6] was “inactive” in each case. Also, the Potency entry (in assay [8]; with Aromatase (Homo sapiens)) was “inactive” each time. The Potency entry in assay [7] is “inactive and 55.3 µM (active)”.
In the case of `NC(N)=O`, the Potency result in assay [1], in assay [2], in assay [3], in assay [4], in [5] and in assay [6] was “inactive” each time. Besides, the Potency entry (in [7]; in [8]; with Aromatase (Homo sapiens)) was “inactive” each time.
Turning to `OC(Cn1cncn1)(Cn1cncn1)c1ccc(F)cc1F`, the Potency entry in [1], in assay [2], in assay [3], in assay [4], in assay [5] and in assay [6] was “inactive” throughout. In addition, the Potency result in [7], in assay [9] and in assay [8] was “inactive” throughout.
For the compound `Cc1cn([C@H]2C[C@H](N=[N+]=[N-])[C@@H](CO)O2)c(=O)[nH]c1=O`, the Potency entry in [1], in [2], in assay [3], in [4], in assay [5] and in assay [6] was “inactive” each time. Also, the Potency result (in assay [8]; with Aromatase (Homo sapiens)) was “inactive” in each case. The Potency result in assay [7] is “inactive and 17.7 µM (active)”.
As for `CCCCC1C(=O)N(c2ccccc2)N(c2ccccc2)C1=O`, the Potency entry in assay [1], in assay [2], in assay [3], in assay [4], in assay [5] and in assay [6] was “inactive” throughout. The Potency entry (in assay [7]; in [8]; with Aromatase (Homo sapiens)) was “inactive” each time.
In the case of `NC(N)=NC(=O)c1nc(Cl)c(N)nc1N`, the Potency result in assay [1], in assay [3], in assay [4], in [5], in [6] and in assay [7] was “inactive” throughout. The Potency result (in [8]; in the assay with Aromatase (Homo sapiens)) was “inactive” throughout. In addition, the Potency in assay [2] is 21.1 µM (active) and 54.8 µM (active).
With `CC(O)CO` (stereo not drawn), the Potency result in [1], in assay [2], in assay [3], in assay [4], in assay [5] and in assay [6] was “inactive” each time. For the same compound, the Potency entry (in assay [7]; in assay [8]; with Aromatase (Homo sapiens)) was “inactive” in each case.
Consider `Cc1cc(=O)n(-c2ccccc2)n1C`, for which the Potency entry in assay [1], in assay [2], in assay [3], in assay [4], in [5] and in [6] was “inactive” each time. Besides, the Potency entry (in [7]; in [8]; with Aromatase (Homo sapiens)) was “inactive” in each case.
In the case of `CCCCC(CC)COC(=O)/C=C/c1ccc(OC)cc1` (stereo not drawn), the Potency result in assay [1], in [2], in assay [3], in assay [4], in assay [5] and in [6] was “inactive” in each case. In addition, the Potency result (in [7]; in assay [8]; with Aromatase (Homo sapiens)) was “inactive” throughout.
For `N=C(N)c1ccc(OCCCCCOc2ccc(C(=N)N)cc2)cc1`, the Potency was 60.8 µM (active) and 46.4 µM (active) in assay [1]; 26.6 µM (active) and 60.8 µM (active) and 58.4 µM (active) in assay [2]; 12 µM [inconclusive] (active) and 15.4 µM [inconclusive] (active) and 46.8 µM [inconclusive] (active) in assay [4]; 26.1 µM (active) with Aromatase (Homo sapiens). In addition, the Potency result in [3], in [5], in [6] and in assay [8] was “inactive” in each case.
Turning to `Cc1ccc(C)c(OCCCC(C)(C)C(=O)O)c1`, the Potency result in assay [1], in [2], in [3], in assay [4], in assay [5] and in assay [6] was “inactive” throughout. The Potency result (in assay [7]; in assay [8]; in the assay with Aromatase (Homo sapiens)) was “inactive” throughout.
`CC(O)C(=O)O` (stereo not drawn): the Potency result in assay [1], in assay [2], in [3], in [4], in assay [5] and in assay [6] was “inactive” throughout. Besides, the Potency entry (in assay [7]; in [8]; in the assay with Aromatase (Homo sapiens)) was “inactive” each time.
For `NS(=O)(=O)c1cc(C(=O)O)c(NCc2ccco2)cc1Cl`, the Potency entry in [1], in [2], in assay [3], in assay [4], in assay [5] and in [6] was “inactive” throughout. Further, the Potency result in [8] is “inactive”. The Potency in [7] was 15 µM (active).
In the case of `Nc1ccn([C@H]2CC[C@@H](CO)O2)c(=O)n1`, the Potency entry in assay [1], in assay [2], in [3], in assay [4], in assay [5] and in [6] was “inactive” throughout. The Potency entry (in [7]; in assay [8]; with Aromatase (Homo sapiens)) was “inactive” in each case.
On to `O=C1CN(/N=C/c2ccc([N+](=O)[O-])o2)C(=O)N1`, for which the Potency in [1] is 60.9 µM (active) and 68.6 µM (active); in [4], 49 µM [inconclusive] (active); in [6], 2.39 µM [inconclusive] (active) and inactive; in [7] it was 531 nM (active) and inactive; in [8], 43.1 µM (active); with Aromatase (Homo sapiens), 26.6 µM (active) and 43.1 µM (active). The Potency entry in assay [2], in assay [3] and in [5] was “inactive” each time.
